A selection: hits, their analogues and other compounds. The true share with any hit is near 3.5%.
Autofluor counter: compound fluorescence in toxin protease inhibitor counterscreen. compound autofluorescence counterscreen, microsphere flow cytometry; hits give high values. fluorescence intensity (concentration not given with the values). actives 3.1% (n = 360,000). AID 624483; in the data active = fluorescence intensity above about 16000; inconclusive = no clear call, values can overlap the other calls
BoNT-A LC inh2: BoNT A light chain protease inhibition; multiplex microsphere protease substrate cleavage, flow cytometry; inhibition, % at 10 µM; actives 0.17% (n = 360,000)
BJeLR lethal: kills HRASV12-expressing BJeLR cells. BJeLR (HRASV12) viability, CellTiter-Glo ATP luminescence, 48 h. inhibition, % (test concentration not listed). actives 0.17% (n = 300,000); in the data active = inhibition above about 50%; inconclusive = no clear call, values can overlap the other calls
BoNT-F LC inh: inhibitors of Botulinum neurotoxin F light chain protease. inhibition, % at 10 µM. actives 0.22% (n = 360,000). Multiplex microsphere protease cleavage assay, flow cytometry; in the data active = inhibition above about 35%, passing the limit was not always enough; inconclusive = no clear call, values can overlap the other calls
Anthrax LF inh2: blocks Bacillus anthracis lethal factor protease; actives 0.12% (n = 360,000); inhibition, % at 10 µM; multiplex microsphere protease cleavage assay, LF; AID 588501
Target sequence (P15917 whole entry, looked up): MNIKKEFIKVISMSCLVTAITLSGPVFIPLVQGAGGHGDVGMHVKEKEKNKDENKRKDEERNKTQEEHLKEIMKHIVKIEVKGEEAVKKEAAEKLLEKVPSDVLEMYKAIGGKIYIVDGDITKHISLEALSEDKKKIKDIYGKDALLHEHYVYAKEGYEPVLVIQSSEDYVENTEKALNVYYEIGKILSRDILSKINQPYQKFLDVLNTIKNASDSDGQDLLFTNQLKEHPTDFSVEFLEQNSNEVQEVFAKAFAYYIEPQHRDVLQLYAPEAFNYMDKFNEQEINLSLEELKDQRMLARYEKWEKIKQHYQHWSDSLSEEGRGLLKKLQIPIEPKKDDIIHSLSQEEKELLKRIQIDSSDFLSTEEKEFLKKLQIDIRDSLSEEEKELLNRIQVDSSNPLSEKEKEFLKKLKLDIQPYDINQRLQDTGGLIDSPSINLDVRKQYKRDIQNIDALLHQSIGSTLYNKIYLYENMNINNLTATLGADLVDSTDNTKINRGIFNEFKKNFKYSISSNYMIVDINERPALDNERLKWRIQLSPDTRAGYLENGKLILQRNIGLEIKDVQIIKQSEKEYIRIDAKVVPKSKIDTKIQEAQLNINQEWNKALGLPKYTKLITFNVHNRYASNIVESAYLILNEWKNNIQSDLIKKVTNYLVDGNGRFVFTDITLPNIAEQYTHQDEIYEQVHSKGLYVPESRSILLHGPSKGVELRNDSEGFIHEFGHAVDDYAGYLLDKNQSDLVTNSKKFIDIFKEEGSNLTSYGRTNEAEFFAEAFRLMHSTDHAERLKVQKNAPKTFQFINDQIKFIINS
A number is an active result. Cut-off read from the data, not from the text of the source, unless noted: active = inhibition above about 30%; inconclusive = no clear call, values can overlap the other calls; inactive = below that.

`O=C(C1CCCN(S(=O)(=O)c2ccc(Br)cc2)C1)N1CCN(Cc2ccccc2)CC1` (stereo not drawn) gave Autofluor counter 55843, BoNT-A LC inh2 inactive, BJeLR lethal inactive, BoNT-F LC inh inactive and Anthrax LF inh2 inactive.
Screening CC1CCCC/C1=N/Nc1ccc([N+](=O)[O-])cc1[N+](=O)[O-] (stereo not drawn) returned Autofluor counter inactive, BoNT-A LC inh2 inactive, BJeLR lethal inactive, BoNT-F LC inh inactive and Anthrax LF inh2 inactive.
Screening COC(=O)c1ccc(NC(=O)CCc2c(C)nc3ncnn3c2C)cc1 returned Autofluor counter 22498, BoNT-A LC inh2 inactive, BJeLR lethal inactive, BoNT-F LC inh inactive and Anthrax LF inh2 inactive.
Screening CC(=O)c1cccc(OCC(O)CN2CC=C(c3ccccc3)CC2)c1 (stereo not drawn) returned Autofluor counter 19622, BoNT-A LC inh2 inconclusive, BJeLR lethal inactive, BoNT-F LC inh inactive and Anthrax LF inh2 inactive.
COc1ccc(NC(=O)Cn2nc(C(F)(F)F)c3c2CCCC3)cc1OC was read as Autofluor counter 22117, BoNT-A LC inh2 inconclusive, BJeLR lethal inactive, BoNT-F LC inh inactive and Anthrax LF inh2 inactive.
Screening CS(=O)(=O)N1CCN(C(=O)c2ccccc2F)CC1 returned Autofluor counter inactive, BoNT-A LC inh2 inactive, BoNT-F LC inh inactive and Anthrax LF inh2 inactive.
For COC(=O)C1=C(O)C(C(=O)OC)C(c2ccc(C)cc2)C(C#N)(C#N)C1c1ccc(C)cc1 (stereo not drawn) the results were Autofluor counter 22296, BoNT-A LC inh2 inactive, BJeLR lethal inactive, BoNT-F LC inh inactive and Anthrax LF inh2 inactive.
Cc1cc([N+](=O)[O-])nn1CCCC(=O)NCc1ccc(F)cc1 was read as Autofluor counter inactive, BoNT-A LC inh2 inactive, BJeLR lethal inactive, BoNT-F LC inh inactive and Anthrax LF inh2 inactive.
Screening CC(C)C[C@H]1COc2cc(N3CC[C@H](O)C3)ccc2S(=O)(=O)N1 returned Autofluor counter inactive, BoNT-A LC inh2 inactive, BoNT-F LC inh inactive and Anthrax LF inh2 inactive.
Screening CCOC(=O)C1CCN(Cc2cn[nH]c2-c2ccccc2)CC1 returned Autofluor counter 20102, BoNT-A LC inh2 inactive, BJeLR lethal inactive, BoNT-F LC inh inactive and Anthrax LF inh2 inactive.
O=C(c1ccccc1-c1nc(-c2ccccc2)no1)N1CCOCC1 was read as Autofluor counter 18009, BoNT-A LC inh2 inactive, BJeLR lethal inactive, BoNT-F LC inh inactive and Anthrax LF inh2 inactive.
`C=CCn1c(SCC(=O)NCC2CCCO2)nc2scc(-c3ccc(OC)cc3)c2c1=O` (stereo not drawn) gave Autofluor counter inactive, BoNT-A LC inh2 inactive, BJeLR lethal inactive, BoNT-F LC inh inactive and Anthrax LF inh2 inactive.
For O=C(NC1CCCC1)c1csc2c1CCCC2 the results were Autofluor counter 19286, BoNT-A LC inh2 inactive, BJeLR lethal inactive, BoNT-F LC inh inactive and Anthrax LF inh2 inactive.
Cc1cc(NS(=O)(=O)c2ccc(NC(=O)Nc3ccc4c(c3)OCO4)cc2)no1 was read as Autofluor counter 16204, BoNT-A LC inh2 inconclusive, BJeLR lethal inactive, BoNT-F LC inh inactive and Anthrax LF inh2 inactive.
COc1cc(OC)cc(C(=O)NC2CCN(Cc3nnnn3Cc3ccc(F)cc3)CC2)c1 was read as Autofluor counter inactive, BoNT-A LC inh2 inactive, BJeLR lethal inactive, BoNT-F LC inh inactive and Anthrax LF inh2 inactive.
`COc1cc(CN2C(=O)C(Cc3ccccc3)ON=C2c2ncccc2C)cc(OC)c1` (stereo not drawn) gave Autofluor counter inactive, BoNT-A LC inh2 inactive, BoNT-F LC inh inactive and Anthrax LF inh2 inactive.
C=CCn1c(Cc2cccs2)nnc1SCC(=O)Nc1ccc(OC)cc1 was read as Autofluor counter 16196, BoNT-A LC inh2 inactive, BJeLR lethal inactive, BoNT-F LC inh inactive and Anthrax LF inh2 inactive.
For CCOC(=O)c1cnn(CCOC(=O)Cc2cccs2)c1NC(=O)Cc1cccs1 the results were Autofluor counter 22856, BoNT-A LC inh2 inactive, BJeLR lethal inactive, BoNT-F LC inh inactive and Anthrax LF inh2 inactive.
COc1ccc(-c2c(C)nn3c(N4CCC(C(=O)NCCN(C)C)CC4)cc(C)nc23)cc1OC was read as Autofluor counter 23368, BoNT-A LC inh2 inactive, BJeLR lethal inactive, BoNT-F LC inh inactive and Anthrax LF inh2 inactive.
For COc1ccc(OC)c(NC(=O)CN(c2ccc(C)cc2)S(=O)(=O)c2c(C)noc2C)c1 the results were Autofluor counter inactive, BoNT-A LC inh2 inactive, BJeLR lethal inactive, BoNT-F LC inh inactive and Anthrax LF inh2 inactive.
Screening COCCNC(=O)c1c(NC(=O)c2ccc(Br)o2)n(Cc2ccccc2)c2nc3ccccc3nc12 returned Autofluor counter inactive, BoNT-A LC inh2 35, BJeLR lethal inactive, BoNT-F LC inh inactive and Anthrax LF inh2 inactive.
`COC(=O)CSc1nnc(-c2ccc(S(=O)(=O)N3CCCCC3)cc2)o1` gave Autofluor counter inactive, BoNT-A LC inh2 inactive, BJeLR lethal inactive, BoNT-F LC inh inactive and Anthrax LF inh2 inactive.
Screening Cc1nc(N2CCCC2)c2nnn(Cc3ccccc3Cl)c2n1 returned Autofluor counter 20754, BoNT-A LC inh2 inactive, BJeLR lethal inactive, BoNT-F LC inh inactive and Anthrax LF inh2 inactive.

Screening results deposited in PubChem by several laboratories.
